Data as given in ChEMBL document CHEMBL4513216, “Probing the Open Global Health Chemical Diversity Library for Multistage-Active Starting Points for Next-Generation Antimalarials” (ACS Infect Dis, 2020).
Out of some 65,000 compounds screened, about 2,100 (3.2%) showed an effect of 50% or more. The median lay at about -52%. The entries come from a sample that favours strong results as a whole.

Test system: Plasmodium falciparum
Assay: Screen against P. falciparum Asexual Blood Stage (ABS), at 5uM
Assay type: functional, Dd2
Settings: tested at 5 uM

In order of rising INHIBITION:
1. O=c1[nH]ccn1CCCN1CC=C(c2cnn(-c3ccccc3)c2)CC1  -235%
2. CN(C)C(=O)CN1C[C@@H]2OCCN(c3ncc(F)cn3)[C@@H]2C1  -196%
3. O=C1OCCC1N1CCN(C(=O)Cc2c[nH]c3ccccc23)CC1 (stereo unspecified)  -131%
4. c1cncc(O[C@@H]2CC[C@H]3[C@H]2OCCN3C2CCCC2)c1  -118%
5. COCCn1cc(C(=O)NCCS(N)(=O)=O)c2ccccc21  -110%
6. Cc1cc(CN2CC[C@H]3C[C@H](c4nccs4)O[C@@H]3C2)no1  -108%
7. O=C(NCCc1c[nH]cn1)c1ccccc1C1CCNC1 (stereo unspecified)  -101%
8. c1ccc(CO[C@@H]2C[C@H]3CN(c4ncccn4)CCN3C2)cc1  -95.6%
9. CCN1CCNC(=O)C12CCN(C(=O)Cc1ccccn1)CC2  -95%
10. Cc1nc(O)cc(CN2CC=C(c3cnn(-c4ccccc4)c3)CC2)n1  -90.2%
11. COc1cc(C2SCC(=O)Nc3[nH]ncc32)cc2c1OCO2 (stereo unspecified)  -86.5%
12. O=C(c1cccnc1-n1cncn1)N1CCC(Nc2ccccc2)CC1  -86.3%
13. c1cncc(OC[C@@H]2CCC[C@@]23CN(Cc2nccs2)CCO3)c1  -85.2%
14. Cc1c(NC(=O)NC2CN3CCC2CC3)cccc1C(=O)N1CCCC1 (stereo unspecified)  -83.7%
15. O=C(Cc1ccc(O)c(F)c1)N1CCN(CC2CC2)[C@@H]2CS(=O)(=O)C[C@@H]21  -78.4%
16. O=C1CCSCC(C(=O)N2CCC3(CC2)OCCO3)N1 (stereo unspecified)  -78%
17. Cc1cccc(CN2CC[C@@H]3[C@@H]2CCN3C(=O)c2ccoc2C)n1  -77.9%
18. CC(C)=CCN1CCN(C(=O)COc2ccccc2)[C@H]2CS(=O)(=O)C[C@H]21  -73.8%
19. CCOC(=O)[C@@H]1[C@@H](c2ccccc2)CN2CCN(S(C)(=O)=O)C[C@H]12  -73.1%
20. COc1cc(CNC(C)Cn2cccn2)cc(OC)c1 (stereo unspecified)  -72.2%
21. O=C(c1cn(Cc2ccccc2)c2ncccc12)N1CCOCC1  -68.2%
22. O=C(NC[C@]12COC[C@H]1CN(Cc1ccncc1)C2)c1ccno1  -67.3%
23. Fc1cnccc1CN1CCC2(CCNCC2)C1  -66.9%
24. CCS(=O)(=O)NC[C@]12COC[C@H]1CN(Cc1ccncc1)C2  -65.2%
25. Cn1cc(C2=CCN(CCCOc3ccc(C(N)=O)cc3)CC2)cn1  -64.5%
26. COc1c(CNCCc2c[nH]c3ccccc23)c(C)nn1C  -60.7%
27. Cc1nc(CC(=O)N2CCN(C(C)c3ccccc3F)CC2)cs1 (stereo unspecified)  -60.5%
28. O=C(c1onc2ccccc12)N1CCC2(CCCNC2)C1 (stereo unspecified)  -59.1%
29. Cc1ccc(N2C[C@@H]3CN(Cc4ccsc4)CCO[C@@H]3C2)nn1  -56.6%
30. Cc1cc(C)c(CNc2ncnc3c2cnn3C)c(=O)[nH]1  -55.6%
31. CN(C)C(=O)CN1CC=C(c2cnn(Cc3ccccc3)c2)CC1  -52.4%
32. O=C1[C@H]2CN(Cc3ccncc3)C[C@H]2CN1c1cncnc1  -49.7%
33. CN1C[C@H]2N(c3ncccn3)CCC[C@@]2(C(=O)NCC2CC2)C1  -48.6%
34. C1=C(c2c[nH]c3ncccc23)CCN(Cc2nnc(C3CC3)o2)C1  -48.5%
35. O=C(c1cscn1)N1CCC2(CN(Cc3ccncc3)C2)C1  -48%
36. CC(Cc1c(F)cccc1F)NC(=O)NCc1ncnn1C (stereo unspecified)  -43.1%
37. CNC(=O)[C@H]1C[C@H]2OCC[C@H]2N(CC2CC2)C1  -40%
38. CC(Cc1ccccc1Br)NC(=O)CCS(C)(=O)=O (stereo unspecified)  -38.5%
39. CN(C)C(=O)N1CCC2(C1)CN(c1cccnc1)C(=O)CN2C (stereo unspecified)  -35.4%
40. CC(C)N1[C@H](Cn2cncn2)C[C@@H]2CNCC[C@@H]21  -34.9%
41. COc1cccc(Cn2cc(C3=CCN(CC(=O)N(C)C)CC3)cn2)c1  -27.6%
42. CCC(O)Cn1cc(C2=CCN(Cc3cc(O)nc(C)n3)CC2)cn1 (stereo unspecified)  -24.6%
43. CCN1C[C@H]2N(c3ncccn3)CCC[C@@]2(C(=O)NCC2CC2)C1  -24.6%
44. COCCCN1CCCC12CCN(c1ncccn1)CC2  -22.9%
45. CN1CCN(Cc2cccnc2)C(=O)C12CCN(S(C)(=O)=O)CC2  -18.9%
46. O=C(N[C@H]1COC[C@@H]1N1CCCC1)c1c[nH]nc1C1CCCCC1  -18.2%
47. CC(C)c1cc(C(=O)N2CCN(C)[C@@H]3CS(=O)(=O)C[C@@H]32)no1  -14.6%
48. O=C1CSC(c2ccc3c(c2)OCO3)c2cn[nH]c2N1 (stereo unspecified)  -10.6%
49. CCN1CCN(c2ccc(NC(=O)CC(C)C)c(C)c2)CC1  -6.8%
50. CC(C)CCN1CCC2(CNS(=O)(=O)c3cccnc3O2)C1 (stereo unspecified)  -5.49%
51. CNc1ncc(CN(C)c2ncnc3onc(C)c23)cn1  -3.41%
52. Cc1nn(-c2ncccn2)c2c1C(c1cnn(C)c1C)SCC(=O)N2 (stereo unspecified)  -1.18%
53. O=C(Nc1cccnc1)[C@H]1CN(Cc2cccs2)C[C@H]2OCC[C@@H]12  2.31%
54. CCN1CCN(C(=O)COc2ccc(CN(C)S(C)(=O)=O)cc2)CC1  3.25%
55. Cc1cccc(CN2C[C@@H]3OCCN(c4cnccn4)[C@@H]3C2)n1  4.89%
56. Cc1cnc(CN2CC=C(c3c[nH]c4ncccc34)CC2)o1  12.6%
57. CC(C)S(=O)(=O)N1C[C@@H](c2ccccc2)[C@H]2[C@H]1CCCCCN2C  20.4%
58. COc1ccc(CCNCc2c(C)nn(C)c2N(C)C)cc1OC  21.4%
59. c1cncc(CO[C@H]2CO[C@@]3(CCN(Cc4ccoc4)C3)C2)c1  23.3%
60. NCC1(c2cccc(C(F)(F)F)c2)CCC1  26.1%
61. Cc1cc(CN2CC[C@H]3[C@H]2CCN3C)oc1C  43%
62. Cc1ccc(CN2CCC3(CC2)C(=O)Nc2ccccc23)s1  46.9%
63. COc1cc(CNCC(O)c2ccc(C)cc2)cc2c1OCCO2 (stereo unspecified)  48.2%
64. COc1c(CNCCc2c[nH]c3cc(F)ccc23)c(C)nn1C  50%
65. COc1cccc(Cn2cc(C3=CCN(CCO)CC3)cn2)c1  54.2%
66. COc1c(CNCCc2c[nH]c3cc(F)ccc23)c(C(C)C)nn1C  59.7%
67. CCC(O)Cn1cc(C2=CCN(Cc3ccc(OC)cc3)CC2)cn1 (stereo unspecified)  68.7%
68. COc1ccc(CN(Cc2ccccn2)Cc2cncn2C)cc1  70.1%
69. CCc1ccccc1OCCNCCc1c[nH]cn1  71.2%
70. Cc1cn2nc(N3CCCC3CC(C)(C)C)sc2n1 (stereo unspecified)  71.6%
71. CCN(CC)S(=O)(=O)N1C[C@@H](c2ccccc2)[C@H]2[C@H]1CCCCCN2C  71.7%
72. c1coc(-c2nc(CNC3CCC4(CCNCC4)CC3)no2)c1  73.4%
73. CN1CCN(c2ccc(NC(=O)c3cccs3)c(C(F)(F)F)c2)CC1  73.6%
74. COc1cc(CNCC(O)c2ccc(C)cc2)cc2c1OCO2 (stereo unspecified)  74%
75. Brc1ccc(C2(CNCc3cc[nH]c3)CCOCC2)cc1  74.5%
76. FC(F)(F)c1cccc(C2(CNCc3cc[nH]c3)CCOCC2)c1  75.1%
77. COc1cccc(OC)c1CN1CC(=O)N(c2ccc(C)cc2)CC1C (stereo unspecified)  75.2%
78. Cc1cc(S(=O)(=O)NCC2CNCCOC2)c(C)cc1Cl (stereo unspecified)  75.4%
79. COc1cc(CNC(c2ccccc2)c2nccn2C)cc(OC)c1 (stereo unspecified)  75.5%
80. CCN1CCCC(CNC(=O)C2(c3cc(C)cc(C)c3)CCC2)C1 (stereo unspecified)  75.8%
81. COc1cc(C)c(CN2CCC3(CC2)[C@H](O)C[C@@H]3OCCN)cc1C  77.2%
82. CCC(C)N(Cc1ccc(C)cc1)Cc1c[nH]c(C)n1 (stereo unspecified)  77.5%
83. COc1cc(CNCC(O)c2ccc(F)c(F)c2)cc2c1OCO2 (stereo unspecified)  78.2%
84. CC(C)=CCN1CCC2(CC1)c1ccccc1[C@@H](N1CCSCC1)[C@@H]2O  78.5%
85. C1Cc2nc(CCNc3nc(C4CC4)nc4c3CCNCC4)sc2C1  78.5%
86. CC(NC1(CNS(=O)(=O)N(C)C)CCCC1)c1ccccc1 (stereo unspecified)  78.7%
87. Cc1cc(CN2CCC(CNS(=O)(=O)c3ccccc3F)CC2)c(C)o1  79.2%
88. Cc1c(-c2ccccc2)nc2c(c(C)c(C)n2CCN(C)C)c1N  80.1%
89. Cc1ccccc1CN(CCN(C)C)Cc1ccc(S(C)(=O)=O)cc1  80.4%
90. CCn1cc(C2=CCN(CCCOc3ccccc3)CC2)cn1  82%
91. Brc1cccc(C2(CNCc3cc[nH]c3)CCOCC2)c1  83.1%
92. Fc1ccc2c(C3=CCN(Cc4nnc(C5CCC5)o4)CC3)c[nH]c2c1  83.9%
93. CN(C)CCNC(=O)c1ccn(-c2ccc3ccccn23)n1  84%
94. NCCC(Cc1ccccc1)c1ccco1 (stereo unspecified)  84.1%
95. c1ccc(Cn2cccn2)c(CN2CCC3(CCCNC3)C2)c1 (stereo unspecified)  85%
96. Cc1cc(CN2CCC(CNS(=O)(=O)c3ccc(C)s3)CC2)c(C)o1  87.7%
97. CCCc1nc2c(c(C)c(C)n2CCN(C)C)c(N)c1CC  89.9%
98. Cc1cc(CN2CCC(CNS(=O)(=O)c3ccc(Br)s3)CC2)c(C)o1  91.6%
99. COc1cc(CNCC(O)c2cccc(F)c2)cc2c1OCO2 (stereo unspecified)  92.4%
100. Cc1cc(C)c(CNCC(O)c2ccc(F)c(F)c2)c(C)c1 (stereo unspecified)  93%
101. Cc1ccc(CN(c2cc(C)nc3nc(C(F)(F)F)nn23)C2CC2)cc1  94%
